Measurements taken from PubChem BioAssay (NCATS).
Values joined by “and” are separate entries in the source; they are usually repeats but may differ in a detail not shown here. Equal values may be shown once. Values without a mark were called inactive. Inconclusive results are not listed. Where a call stands in place of a potency, no number is given. Active and inactive are the calls of the source. Unless noted, calls come from the whole dose curve; as a rule, active = well fitted curve in the direction sought with a large enough effect; inconclusive = small, poorly fitted or top-dose-only effect, or another doubt; inactive = no such curve, though single readings can be large; an effect the other way counts as inactive or inconclusive.

Experiments:
[1] = target: Parathyroid hormone/parathyroid hormone-related peptide receptor (Homo sapiens) (UniProt Q03431); experiment: qHTS for PTHR1 Agonists: Optimization Screen against the NCGC LOPAC library (AID 1347079);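 note: GloSensor cAMP luminescence in HEK-293 GP2 cells expressing human PTHR1 with IBMX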
Sequence of Parathyroid hormone/parathyroid hormone-related peptide receptor (Homo sapiens) (Q03431 whole entry, looked up): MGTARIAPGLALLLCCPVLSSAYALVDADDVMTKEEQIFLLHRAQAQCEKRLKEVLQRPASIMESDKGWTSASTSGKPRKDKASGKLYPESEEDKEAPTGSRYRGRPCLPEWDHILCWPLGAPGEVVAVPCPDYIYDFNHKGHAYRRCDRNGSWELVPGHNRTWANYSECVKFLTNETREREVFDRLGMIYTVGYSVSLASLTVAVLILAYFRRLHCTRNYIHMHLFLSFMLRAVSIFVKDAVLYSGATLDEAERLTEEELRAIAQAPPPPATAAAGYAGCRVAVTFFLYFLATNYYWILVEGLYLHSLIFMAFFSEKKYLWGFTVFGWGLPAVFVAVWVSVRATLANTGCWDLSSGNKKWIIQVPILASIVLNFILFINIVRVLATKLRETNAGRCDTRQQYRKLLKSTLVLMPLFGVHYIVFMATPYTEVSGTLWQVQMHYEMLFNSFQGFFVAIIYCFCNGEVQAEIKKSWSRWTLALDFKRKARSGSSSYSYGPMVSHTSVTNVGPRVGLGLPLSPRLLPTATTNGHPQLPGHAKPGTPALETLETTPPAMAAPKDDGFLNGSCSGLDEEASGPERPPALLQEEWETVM
In short: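 Agonist readout: GloSensor cAMP luminescence, read after 15 min at room temperature. HEK-293-derived GP2 line carries PTHR1; compounds tested as a titration for 1 hr at 37C in presence of IBMX. M-PTH (1-15) served as control.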

[2] = qHTS for Inhibitors of the Functional Ribonucleoprotein Complex (vRNP) of Lassa (LASV) Arenavirus: LASV Primary Screen - GLuc reporter signal (AID 1347082; calls by dose curve; tested in HEK293 reporter line; note: nearly all actives have a fitted effect of over 60% in size; note: potency is the fitted concentration of half-maximal effect)
[3] = qHTS for Inhibitors of the Functional Ribonucleoprotein Complex (vRNP) of Lassa (LASV) Arenavirus: Viability assay - alamar blue signal for LASV Primary Screen (AID 1347083; calls by dose curve; tested in HEK293 reporter line; note: nearly all actives have a fitted effect of over 80% in size; note: potency is the fitted concentration of half-maximal effect)
[4] = qHTS for Inhibitors of the Functional Ribonucleoprotein Complex (vRNP) of Lymphocytic Choriomeningitis Arenaviruses (LCMV): Viability assay - alamar blue signal for LCMV Primary Screen (AID 1347085; calls by dose curve; tested in HEK293 reporter line; note: nearly all actives have a fitted effect of over 80% in size; note: potency is the fitted concentration of half-maximal effect)
[5] = target: Nucleoprotein (Lymphocytic choriomeningitis virus (strain Armstrong)) (UniProt P09992); experiment: qHTS for Inhibitors of the Functional Ribonucleoprotein Complex (vRNP) of Lymphocytic Choriomeningitis Arenaviruses (LCMV): LCMV Primary Screen - GLuc reporter signal (AID 1347086; calls by dose curve; note: series mostly up to about 57 µM; nearly all actives have a fitted effect of over 70% in size)
Sequence of Nucleoprotein (Lymphocytic choriomeningitis virus (strain Armstrong)) (P09992 whole entry, looked up): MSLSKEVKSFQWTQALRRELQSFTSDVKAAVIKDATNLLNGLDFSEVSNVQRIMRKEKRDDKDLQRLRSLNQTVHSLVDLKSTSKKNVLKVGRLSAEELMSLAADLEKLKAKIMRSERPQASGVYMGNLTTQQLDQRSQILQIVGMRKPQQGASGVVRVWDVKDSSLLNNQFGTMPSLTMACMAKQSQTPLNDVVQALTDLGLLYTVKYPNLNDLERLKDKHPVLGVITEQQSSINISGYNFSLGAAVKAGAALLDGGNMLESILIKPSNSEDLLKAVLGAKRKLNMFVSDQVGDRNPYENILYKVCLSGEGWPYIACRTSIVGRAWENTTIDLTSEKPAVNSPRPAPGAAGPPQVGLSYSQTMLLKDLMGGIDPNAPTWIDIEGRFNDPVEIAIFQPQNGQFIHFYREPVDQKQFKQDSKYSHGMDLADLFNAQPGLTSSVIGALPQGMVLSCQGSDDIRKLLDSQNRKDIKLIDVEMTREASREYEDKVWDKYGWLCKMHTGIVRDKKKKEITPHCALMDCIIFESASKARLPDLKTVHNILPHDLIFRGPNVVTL

[6] = qHTS of pediatric cancer cell lines to identify multiple opportunities for drug repurposing: Primary screen for TC32 cells (AID 1347089); note: nearly all actives have a fitted effect of over 60% in size; note: potency is the fitted concentration of half-maximal effect
In short: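 Luminescent ATP read-out (CellTiter-Glo) of metabolically active TC32 cells after 48 h exposure. Concentration-response curves came from 11-point (MIPE, 0.78 nM–46 µM) or 8-point (NPC, 0.59 nM–46 µM) primary titrations; follow-up used 11 points.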

[7] = qHTS of pediatric cancer cell lines to identify multiple opportunities for drug repurposing: Primary screen for DAOY cells (AID 1347090); note: nearly all actives have a fitted effect of over 55% in size; note: potency is the fitted concentration of half-maximal effect
In short: (§1)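 Eight- or eleven-point concentration series, 48 h treatment at 37 degrees C in growth media; readout CellTiter-Glo luminescence. Potency and efficacy were taken from the concentration-response curves.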

[8] = qHTS of pediatric cancer cell lines to identify multiple opportunities for drug repurposing: Primary screen for SJ-GBM2 cells (AID 1347091); note: potency is the fitted concentration of half-maximal effect
In short: as §1

[9] = qHTS of pediatric cancer cell lines to identify multiple opportunities for drug repurposing: Primary screen for A673 cells (AID 1347092); note: nearly all actives have a fitted effect of over 45% in size; note: potency is the fitted concentration of half-maximal effect
In short: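 Cell viability of A673 measured by CellTiter-Glo ATP luminescence after 48 hours compound exposure. Dilution series spanned 0.78 nM to 46 µM (MIPE, 11-point) or 0.59 nM to 46 µM (NPC, 8-point); bortezomib 2.3 uM positive control.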

[10] = qHTS of pediatric cancer cell lines to identify multiple opportunities for drug repurposing: Primary screen for NB-EBc1 cells (AID 1347095); note: potency is the fitted concentration of half-maximal effect
In short: (§2)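 Cells plated at 500-1,000/well in growth medium, compounds added after 5 h. MIPE tested at 11 points (from 0.78 nM), NPC at 8 points (from 0.59 nM). CellTiter-Glo luminescence after 48 h; concentration-response curves from primary screen.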

[11] = qHTS of pediatric cancer cell lines to identify multiple opportunities for drug repurposing: Primary screen for U-2 OS cells (AID 1347096); note: nearly all actives have a fitted effect of over 50% in size
In short: (§3)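 Cells (500-1,000/well) in growth media were settled 5 h at 37 degrees C, then given compounds for 48 h. Viability was read as CellTiter-Glo luminescence. Primary runs used MIPE at 11 points (0.78 nM-46 µM) and NPC at 8 points (0.59 nM-46 µM); follow-ups used 11 points.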

[12] = qHTS of pediatric cancer cell lines to identify multiple opportunities for drug repurposing: Primary screen for Saos-2 cells (AID 1347097); note: nearly all actives have a fitted effect of over 40% in size; note: potency is the fitted concentration of half-maximal effect
In short: as §2

[13] = qHTS of pediatric cancer cell lines to identify multiple opportunities for drug repurposing: Primary screen for SK-N-SH cells (AID 1347098); note: nearly all actives have a fitted effect of over 65% in size; note: potency is the fitted concentration of half-maximal effect
In short: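 Cells (500-1,000/well) rested 5 h, then received compounds for 48 h; metabolically active cells were measured by CellTiter-Glo luminescence. Final concentrations spanned up to 46 µM (MIPE, 11-point) or 0.59 nM-46 µM (NPC, 8-point) in primary screens, 11-point in follow-ups.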

[14] = qHTS of pediatric cancer cell lines to identify multiple opportunities for drug repurposing: Primary screen for NB1643 cells (AID 1347099); note: nearly all actives have a fitted effect of over 50% in size
In short: as §2

[15] = qHTS of pediatric cancer cell lines to identify multiple opportunities for drug repurposing: Primary screen for LAN-5 cells (AID 1347100); note: potency is the fitted concentration of half-maximal effect
In short: as §3

[16] = target: T1, Tyrosine-protein phosphatase non-receptor type substrate 1 (Homo sapiens) + Leukocyte surface antigen CD47 (Homo sapiens) (UniProt P78324+Q08722); experiment: CD47-SIRPalpha protein protein interaction - LANCE assay qHTS validation (AID 1347057; active = well fitted curve in the direction sought with a large enough effect in the signal ratio, with a control signal flat, not every such curve was filed as active; the % refers to the signal ratio; note: series mostly up to about 38 µM)
T1 sequence (P78324 whole entry, looked up): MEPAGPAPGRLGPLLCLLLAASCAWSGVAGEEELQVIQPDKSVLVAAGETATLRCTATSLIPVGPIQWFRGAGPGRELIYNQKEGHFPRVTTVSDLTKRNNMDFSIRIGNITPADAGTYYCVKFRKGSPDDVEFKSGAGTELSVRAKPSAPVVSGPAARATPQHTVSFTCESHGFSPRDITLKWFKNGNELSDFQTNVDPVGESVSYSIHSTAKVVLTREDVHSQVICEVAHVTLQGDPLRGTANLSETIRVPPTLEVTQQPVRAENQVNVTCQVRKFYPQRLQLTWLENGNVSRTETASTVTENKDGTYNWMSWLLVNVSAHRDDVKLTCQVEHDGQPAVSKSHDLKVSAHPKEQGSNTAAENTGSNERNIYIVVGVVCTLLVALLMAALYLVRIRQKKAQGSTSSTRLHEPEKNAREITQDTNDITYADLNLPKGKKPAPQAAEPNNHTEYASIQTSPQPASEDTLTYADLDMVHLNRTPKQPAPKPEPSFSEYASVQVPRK
T1 sequence (Q08722 whole entry, looked up): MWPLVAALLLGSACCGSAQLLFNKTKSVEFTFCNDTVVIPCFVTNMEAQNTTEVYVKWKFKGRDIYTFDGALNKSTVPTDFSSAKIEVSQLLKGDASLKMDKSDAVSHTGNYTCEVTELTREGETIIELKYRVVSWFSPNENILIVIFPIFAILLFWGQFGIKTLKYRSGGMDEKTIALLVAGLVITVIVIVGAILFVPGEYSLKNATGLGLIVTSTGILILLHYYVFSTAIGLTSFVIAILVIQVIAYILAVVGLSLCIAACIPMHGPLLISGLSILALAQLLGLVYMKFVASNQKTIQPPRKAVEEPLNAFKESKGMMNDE
In short: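 First, His-tagged CD47 and Eu-labelled anti-His antibody met the compound for 30 min; next, site-specifically biotinylated SIRPalpha was added for 30 min; finally streptavidin-APC was added before reading the TR-FRET ratio.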

[17] = target: T1, Tyrosine-protein phosphatase non-receptor type substrate 1 (Homo sapiens) + Leukocyte surface antigen CD47 (Homo sapiens); experiment: CD47-SIRPalpha protein protein interaction - HTRF assay qHTS validation (AID 1347058; active = well fitted curve in the direction sought with a large enough effect in the signal ratio, not every such curve was filed as active; the % refers to the signal ratio; note: series mostly up to about 38 µM)
In short: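 TR-FRET read (Ch1/Ch2 ratio) of soluble extracellular CD47 and Avi-biotinylated SIRPalpha domains in PBS pH 7.4 with 0.05% IGEPAL; 7-point compound titration. Sequential 30 min room-temperature steps; non-biotinylated SIRPalpha as control inhibitor.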

[18] = target: T1, Tyrosine-protein phosphatase non-receptor type substrate 1 (Homo sapiens) + Leukocyte surface antigen CD47 (Homo sapiens); experiment: CD47-SIRPalpha protein protein interaction - Alpha assay qHTS validation (AID 1347059);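 note: bead proximity luminescence from CD47 binding SIRPalpha after compound preincubation with SIRPalpha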
In short: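 Soluble extracellular domains: Avi-tag biotinylated SIRPalpha (25 nM) preincubated 30 min RT with compound, then 6His-CD47 (12.5 nM) 30 min; Ni-NTA acceptor and streptavidin donor beads (10 ug/mL) 30 min, AlphaScreen read. PBS pH 7.4, 0.05% IGEPAL.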

[19] = qHTS of pediatric cancer cell lines to identify multiple opportunities for drug repurposing: Primary screen for SK-N-MC cells (AID 1347093); note: potency is the fitted concentration of half-maximal effect
In short: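 Metabolically active cells were quantified by ATP-dependent luminescence (CellTiter-Glo, 15 min at room temperature) following 48 h treatment. Cells had been plated at 500-1,000 per well and settled for 5 h beforehand.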

[20] = qHTS of pediatric cancer cell lines to identify multiple opportunities for drug repurposing: Primary screen for BT-37 cells (AID 1347094); note: potency is the fitted concentration of half-maximal effect
In short: as §2

SMILES | outcome [1] | Potency [2] | Potency [3] | Potency [4] | Potency [5] | Potency [6] | Potency [7] | Potency [8] | Potency [9] | Potency [10] | Potency [11] | Potency [12] | Potency [13] | Potency [14] | Potency [15] | outcome [16] | outcome [17] | outcome [18] | Potency [19] | Potency [20]
COc1ccc(C(CN(C)C)C2(O)CCCCC2)cc1 (stereo not drawn) | inactive | inactive | inactive | inactive | inactive | inactive | inactive | inactive | inactive | inactive | inactive | inactive | inactive | inactive | inactive |  |  |  |  | 
Cc1ccc(S(=O)(=O)N[C@@H](CCCCN)C(=O)CCl)cc1 | inactive | inactive | inactive | inactive | inactive |  | inactive | inactive | inactive |  | inactive |  | inactive |  | inactive | inactive | inactive | inactive | 21.1 µM (active) | inactive
CCCN1CCC[C@@H]2Cc3[nH]ncc3C[C@H]21 | inactive | inactive | inactive | inactive | inactive | inactive | inactive | inactive | inactive | inactive | inactive |  | inactive | inactive | inactive | inactive | inactive | inactive | inactive | 
Cn1ccc2cc3c(cc21)CCN3C(=O)Nc1cccnc1 |  | inactive |  |  |  |  |  |  |  |  |  |  |  |  |  |  |  |  |  | 
CNCC(O)c1ccc(O)cc1 (stereo not drawn) | inactive | inactive | inactive | inactive | inactive | inactive | inactive | inactive | inactive | inactive | inactive | inactive | inactive |  | inactive | inactive | inactive | inactive | inactive | 
CC(=O)[C@H]1CC[C@H]2[C@@H]3CC[C@H]4C[C@H](O)CC[C@]4(C)[C@H]3C(=O)C[C@]12C | inactive | inactive | inactive | inactive | inactive | inactive | inactive | inactive | inactive |  | inactive | inactive | inactive | inactive | inactive | inactive | inactive | inactive | inactive | 
C=CC(=O)Nc1cc2c(Nc3ccc(F)c(Cl)c3)ncnc2cc1OCCCN1CCOCC1 |  | inactive |  |  |  |  |  |  |  |  |  |  |  |  |  |  |  |  |  | 
NCC(O)c1ccc(O)cc1 (stereo not drawn) | inactive | inactive | inactive | inactive | inactive | inactive | inactive | inactive | inactive | inactive | inactive | inactive | inactive |  | inactive | inactive | inactive | inactive | inactive | inactive
O=c1[nH]c2ccccc2n1C1CCN(CCCC(c2ccc(F)cc2)c2ccc(F)cc2)CC1 | inactive |  | inactive | inactive |  | inactive |  |  |  |  | inactive |  | 27.3 µM (active) |  |  | inactive | inactive | inactive | 16.8 µM (active) | 
C=C(C)[C@H]1Cc2c(ccc3c2O[C@@H]2COc4cc(OC)c(OC)cc4[C@@H]2C3=O)O1 | inactive | 1.09 µM (active) | 2.17 µM (active) and 708 nM (active) | 3.85 µM (active) |  | 1.67 µM (active) and 4.66 µM (active) | 168 nM (active) and 296 nM (active) | 0.422 µM (active) | 106 nM (active) and 743 nM (active) | 3.35 µM (active) and 2.64 µM (active) |  | 0.944 µM (active) |  |  | 1.68 µM (active) and 526 nM (active) | inactive | inactive |  | 299 nM (active) and 590 nM (active) | 777 nM (active) and 2.17 µM (active)
Cc1cccc(C)c1NC(=O)CN1CCCC1=O | inactive | inactive | inactive | inactive | inactive | inactive | inactive | inactive | inactive |  | inactive | inactive | inactive | inactive | inactive | inactive | inactive | inactive | inactive | 
Nc1ccncc1 | inactive | inactive | inactive | inactive | inactive | inactive | inactive | inactive | inactive | inactive | inactive | inactive | inactive |  | inactive | inactive | inactive | inactive | inactive | inactive
c1ccc(C2CC2)c(OCC2=NCCN2)c1 | inactive | inactive | inactive | inactive | inactive |  | inactive | inactive | inactive |  | inactive |  | inactive |  | inactive | inactive | inactive | inactive | inactive | 
